Results: PubChem BioAssay (NCI)
This is part of a sample that, as a whole, favours compounds with a hit. Of some 83,000 tested, about 20% had one in any assay.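 Activity criterion: percent growth below 10, measured after cells in 96-well plates were exposed to a single compound concentration for 48 hours.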 A number with no mark means an inactive call. Calls of active or inactive are those of the source.

The molecules below were run on RPMI-8226 leukemia (assay: NCI-60 one-dose screen, 48 h (100 = growth as untreated, 0 = no growth, -100 = all killed)). Conditions: 10 µM.
CC1(C)CNC(=O)N1 gave a growth of 95.8%.
Molecule Nc1ccn([C@@H]2O[C@H](COP(=O)(O)O[C@@H]3C[C@H](n4cc(F)c(=O)[nH]c4=O)O[C@@H]3COP(=O)(O)O[C@@H]3C[C@H](n4cc(F)c(=O)[nH]c4=O)O[C@@H]3COP(=O)(O)O[C@@H]3C[C@H](n4cc(F)c(=O)[nH]c4=O)O[C@@H]3COP(=O)(O)O[C@@H]3C[C@H](n4cc(F)c(=O)[nH]c4=O)O[C@@H]3COP(=O)(O)O[C@@H]3C[C@H](n4cc(F)c(=O)[nH]c4=O)O[C@@H]3COP(=O)(O)O[C@@H]3C[C@H](n4cc(F)c(=O)[nH]c4=O)O[C@@H]3COP(=O)(O)O[C@@H]3C[C@H](n4cc(F)c(=O)[nH]c4=O)O[C@@H]3COP(=O)(O)O[C@@H]3C[C@H](n4cc(F)c(=O)[nH]c4=O)O[C@@H]3COP(=O)(O)O[C@@H]3C[C@H](n4cc(F)c(=O)[nH]c4=O)O[C@@H]3COP(=O)(O)O[C@@H]3C[C@H](n4cc(F)c(=O)[nH]c4=O)O[C@@H]3COP(=O)(O)OCCOCCOCCOCCOCCOCCO)[C@H](O)C2O)c(=O)n1 (stereo partly drawn) has a growth of 50.1%.
In the case of CCCCN(CCCC)c1ccc(C(=NC(C)CCCN(CC)CC)c2ccc(N(C)C)cc2)cc1 (stereo not drawn), the growth is reported as -43.6% (active).
Cc1nc2cc(-n3c(-c4ccc(F)cc4)nc4ccccc4c3=O)ccc2n1Cc1ccccc1 was tested, and the growth was 37.5%.
CN(C)Cc1cccs1 showed a growth of 102%.
For CCCCCCCCCCCCc1ccc(C(=O)/C=C/C(=O)O)cc1, the growth was 6.04% (active).
Nc1nsc(C(=O)c2ccc(O)cc2)n1 showed a growth of 90.7%.
Molecule O=C(CSc1nnc(-c2ccc(Cl)cc2)o1)c1ccccc1 has a growth of 96.4%.
NC1CCC(Nc2nc(NCc3ccc(-c4cccs4)nc3)c3ncn(C4CCCC4)c3n2)CC1 (stereo not drawn) was tested, and the growth was -20.5% (active).
Work on CCCCOCC(=O)NC(NP(=O)(N(C)C)N(C)C)C(Cl)(Cl)Cl (stereo not drawn) yielded a growth of 100%.
For CCOc1ccc(-n2cc(-c3ccc(N(C)C)cc3)[n+]3c2CCCCC3)cc1, the growth was 6.41% (active).
CCC1(C)OC(=O)NC1=O (stereo not drawn) showed a growth of 96.6%.
CC(=O)Nc1ccc(Sc2ccc(NC(C)=O)cc2)cc1 was tested, and the growth was 99%.
Work on O=C1CC[C@@H](C(=O)N[C@H]2CSSC[C@@H](C(=O)NCCc3ccccc3)NC(=O)[C@H](Cc3ccccc3)NC(=O)[C@@H]3CCCN3C(=O)[C@@H]3CCCN3C2=O)N1 yielded a growth of 108%.
For O=C1CC(c2cccc(-c3cccnc3)c2)=Nc2ccc(Br)cc2N1, the growth was 40.7%.
Clc1cc(Cl)c(OCCCCCCN2CCNCC2)c(Cl)c1 was tested, and the growth was -24.9% (active).
Molecule CCCCCC(CCC)COC(=O)c1ccc(OC)cc1 (stereo not drawn) has a growth of 91.8%.
O=c1oc2cc(OS(=O)(=O)C3CC3)ccc2c2c1CCCCCC2 gave a growth of 49.3%.
With C=C1C(=O)O[C@H]2[C@H]1CC/C(COC(=O)OCCCCCOC(=O)OC/C1=C/CC[C@@]3(C)O[C@H]3[C@H]3OC(=O)C(=C)[C@@H]3CC1)=C\CC[C@@]1(C)O[C@@H]21 the growth was -3.28% (active).
CCOC(=O)c1c(Cl)c2c(n1Cc1cccc(OC)c1)-c1oncc1CC2 was tested, and the growth was 35.4%.
For COc1cc2nc(Sc3sc(N)nc3C)n(-c3ccc(Oc4ccccc4)cc3)c(=O)c2cc1OC, the growth was 67.6%.
For CCCCCCCCCCN=C(c1ccc(N(C)C)cc1)c1ccc(N(C)C)cc1, the growth was 24.3%.
For Cc1cccc2c(Nc3ccc(NS(C)(=O)=O)cc3)c3ccc([N+](=O)[O-])cc3nc12, the growth was 0.668% (active).
For C[C@H](NC(=O)[C@@H]1CSSC[C@@H](NC(=O)Cc2nc3ccccc3cc2O)C(=O)NCC(=O)N1C)c1ccccc1, the growth was 87.2%.
For O=C(Nc1ccc(CN2CCOCC2)cc1)c1ccc(-c2cc(Cl)ccc2Cl)o1, the growth was -5.45% (active).
With COc1c(-c2c3sc(=O)[nH]c3nc3c2c(=O)[nH]n3C(C)C)cc2c(c1OC)OCO2 the growth was 93.2%.
COc1ccc(-c2nnc(SCC(=O)c3ccccc3)o2)cc1 gave a growth of 89%.
S=c1c2ncccc2c(-c2ccccn2)nn1Cc1ccccn1 showed a growth of 97.9%.
With COc1cc(C2C=C(c3ccc(Cl)c(Cl)c3)N=C3SC(C)=CN32)cc(OC)c1OC (stereo not drawn) the growth was -16.1% (active).
O=C(NCCc1nccs1)c1cnc2c(S)cccc2c1 showed a growth of 26.2%.
With N#Cc1c(-c2ccccc2)nc(SCC(=O)N2CCOCC2)[nH]c1=O the growth was 99%.
CCCCCCN=C(N)CCCCCCCCCCC(N)=NCCCCCC gave a growth of 28.8%.
CNC(=O)c1cc(Oc2ccc(NC(=O)Nc3ccc(Cl)c(C(C)(C)C)c3)c(F)c2)ccn1 was tested, and the growth was 34.2%.
CN(C)c1ccc2c(c1)OC(N)=C(C#N)C2c1ccc2c(c1)CCO2 (stereo not drawn) was tested, and the growth was 32.9%.
CCc1c(C(=O)NCc2c(O)ccc3cccc(O)c23)[nH]c(C)c1C(C)=O was tested, and the growth was 15.3%.
CC(=O)c1ccc(NCn2nc(-c3ccc(Cl)cc3)oc2=S)cc1 gave a growth of 105%.
COC(=O)c1cnc2c(c1)Oc1ccc(Cl)cc1-c1cc(C)nn1-2 was tested, and the growth was 95.6%.
Clc1cc(Cl)c(Cl)c(-c2nc(-c3cccnc3)cs2)c1 gave a growth of 40%.
